Measured values from PubChem BioAssay (NCI).
This is part of a sample that, as a whole, favours compounds with a hit. Of some 83,000 tested, about 20% had one in any assay.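 For each line, cells grew in 96-well plates with the test compound present at a single concentration for 48 hours.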 The source made the active and inactive calls.

These molecules were tested on SK-MEL-2 melanoma (assay: NCI-60 one-dose screen, 48 h (100 = growth as untreated, 0 = no growth, -100 = all killed)). Conditions: 10 µM unless noted.
Description: Growth inhibition of the SK-MEL-2 human tumor cell line is measured as a screen for anti-cancer activity. Cells are grown in 96 well plates and exposed to the test compound for 48 hours. Compounds are tested at a single concentration, which is 10^-5 M for most compounds. The reported endpoint is percent growth (GI% or GIPRCNT), where numbers from 0 - 100% represent growth inhibition, and numbers from -100% - 0 represent cell death. For example, a value of 40 represents 60% growth inhibition. A value of 0 means no net growth occurred over the course of the experiment. A value of -40 indicates 40% of cells at the beginning of the experiment died by the end of the experiment. A value of -100 means all cells are dead at the end of the experiment.
NCI-60 Human Tumor Cell Lines Screen was performed using the standard one-dose NCI protocol, which is described in more detail at https://dtp.cancer.gov/discovery_development/nci-60/default.htm.
Compounds with GIPRCNT values below 10 were considered active. Activity score was based on GIPRCNT using the following formula: […]
Score is 0 for GIPRCNT values of 100 or above, 50 for GIPRCNT values of 0, and 100 for GIPRCNT values of -100.
`COc1ccc(/C(C)=C(\c2ccc(Cl)cc2)c2ccc(OCCN3CCCCC3)cc2)cc1` was tested, and the growth was 56.2% (inactive).
For `O=C1c2cccc3cccc(c23)C(=O)N1C/C=C/c1ccc2c3c(cccc13)C(=O)N(CCO)C2=O`, the growth was 90.7% (inactive).
With `CC1=C2[C@@H](CC1)[C@]1(C)O[C@@](c3ccccc3)(C[C@H]1OC(=O)CO)[C@H]2OC(=O)/C=C/c1ccccc1` the growth was 91.9% (inactive).
For `Ic1ccccc1I`, the growth was 85.4% (inactive).
With `O=S(=O)(Nc1cc(Sc2cccc3cccnc23)c(O)c2ccccc12)c1ccccc1` the growth was 13.4% (inactive).
In the case of `CC1=CCC(OC(=O)C(C)(C)CC(O)(C(C)O)C(O)C2(C)C=CC(Cc3ccc(C(C)C)cc3)(C(C)C)CC2)(C(C)C)CC1` (stereo not given), the growth is reported as 110% (inactive).
`C=C1C(=O)O[C@H]2[C@H]1CC/C(COC(=O)c1cc3cc(Cl)ccc3[nH]1)=C\CC[C@@]1(C)O[C@@H]21` was tested, and the growth was -84.2% (active).
`C[C@H](CCCC(=O)NCC#CCN1CCN(C)CC1)[C@H]1CC[C@H]2[C@@H]3CC[C@@H]4CC(=O)CC[C@]4(C)[C@H]3CC[C@]12C` was tested, and the growth was 103% (inactive).
With `COc1ccc(/C=C/c2ccc3ccccc3n2)c(OC)c1` the growth was 48.3% (inactive).
`CC(=O)O[C@H]1C[C@@H]2C(C)(C)C(=O)CC[C@@]2(C)c2ccc(C(C)C)cc21` was tested, and the growth was 109% (inactive).
In the case of `CCN(CC)CCCN1C(=O)c2c(c(C)c3c(oc4ccc(O)cc43)c2C)C1=O`, the growth is reported as 94.7% (inactive).
With `CC(C)=CCNc1ncnc2c1ncn2C1OC(CO)C(O)C1O` (stereo not given) the growth was -33.2% [1 mM] (active).
In the case of `Cc1ccc(-c2nc3nc(-c4ccccc4)nc(N4CCCN(S(C)(=O)=O)CC4)c3o2)cc1`, the growth is reported as 86.2% (inactive).
For `NS(=O)(=O)c1ccc(NC(=O)/C(=C\c2ccc(Cl)cc2Cl)NC(=O)c2ccccc2)cc1`, the growth was 95.3% (inactive).
For `O=c1cc(-c2ccccc2)[nH]c2ncc(-c3ccc(F)cc3)n12`, the growth was 74.2% (inactive).
`Cc1ccc(/C=C(\C#N)n2nnc3cc(F)c(F)cc32)cc1` was tested, and the growth was 14.8% (inactive).
With `CC(=C(c1ccc(OCCN2CCCCC2)cc1)c1ccc(OCCN2CCCCC2)cc1)c1ccc(Cl)cc1` the growth was -82.9% (active).
In the case of `Nc1nc(N)c2c(n1)NC(c1cccc(Nc3ccnc4cc(C(F)(F)F)ccc34)c1)CC(c1ccccc1)=N2` (stereo not given), the growth is reported as 35.1% (inactive).
`NC(N)=NS(=O)(=O)c1ccc(NC2=C(I)C(=O)c3ncccc3C2=O)cc1` was tested, and the growth was 106% (inactive).
`NC1=Nc2cc(OCCCCN3Cc4ccccc4C3)c(OCC3CC3)cc2C12CCCC2` was tested, and the growth was 12.5% (inactive).
`CN1CCN(CC(=O)Nc2ccc3ncnc(Nc4ccc(Oc5cccc(C(F)(F)F)c5)c(Cl)c4)c3c2)CC1` was tested, and the growth was -15.5% (active).
For `O=C(NCc1cccc(CNC(=O)Nc2nc3ccccc3[nH]2)c1)Nc1nc2ccccc2[nH]1`, the growth was -11.8% (active).
With `FC(F)(F)Oc1cccc(-c2cnc3ccc(-c4ccncc4)nn23)c1` the growth was -21.7% (active).
In the case of `COc1cc(-c2nc3c(ncc4ccc(=O)n(-c5ccccc5)c43)s2)cc(OC)c1OC`, the growth is reported as 88.4% (inactive).
With `N#CSc1c[nH]c2cccc(/C=C/C(=O)/C=C(O)/C=C/c3cccc4[nH]cc(SC#N)c34)c12` the growth was -58.8% (active).
With `CC1=C(C(=O)Nc2nc(-c3ccc(Cl)cc3)cs2)[C@H](c2ccc(O)cc2)NC(=O)N1` the growth was 106% (inactive).
`O=c1c2c3c(sc2n2c(-c4cc(-c5ccccc5)no4)nnc2n1Cc1ccccc1)CCCC3` was tested, and the growth was 119% (inactive).
`CCOC(=O)c1c(C)nc2ccccc2c1/C=C/c1ccccc1` was tested, and the growth was 71.7% (inactive).
With `COc1ccc(C(=O)Cn2c(C(=O)c3ccc(Cl)cc3)nc3ccccc32)cc1` the growth was 73.4% (inactive).
In the case of `COc1cccc(/C=C/C(=O)c2cccc(Nc3nc(Nc4ccccc4)nc(Nc4ccccc4)n3)c2)c1`, the growth is reported as 57.9% (inactive).
In the case of `C=CCn1c(SCC(=O)Nc2ccc(/C(C)=N/O)cc2)nnc1-c1cc(-c2ccc(S(N)(=O)=O)cc2)nc2ccccc12`, the growth is reported as 83.7% (inactive).
In the case of `Cc1ccc(CNc2c3ccccc3nc3ccccc23)cc1`, the growth is reported as 42.7% (inactive).
`COc1ccc(/C=C/C(c2cc(OC)c(OC)c(OC)c2)n2cncn2)cc1` (stereo not given) was tested, and the growth was 12.9% (inactive).
In the case of `Cc1nc2sc(C(=O)Nc3cccc(Br)c3C)c(N)c2cc1C(O)c1ccccc1` (stereo not given), the growth is reported as 29.7% (inactive).
`C=C1C(=O)O[C@H]2[C@H]1CC/C(CNC(=O)c1c[nH]c3ccc(F)cc13)=C\CC[C@@]1(C)O[C@@H]21` was tested, and the growth was 45.1% (inactive).
With `COc1ccc(C2=CC(c3cc(OC)c(OC)c(OC)c3)n3ncnc3N2)cc1` (stereo not given) the growth was 24% (inactive).
In the case of `COc1ccc(C(O)c2cc3c(N)c(C(=O)Nc4cccc(Cl)c4C)sc3nc2C)cc1` (stereo not given), the growth is reported as 17% (inactive).
In the case of `CCOC(=O)C(=CNc1cnc(Nc2ccc(N3CCOCC3)cc2)nc1Oc1ccc(OC)cc1)C(=O)OCC`, the growth is reported as 91.8% (inactive).
In the case of `COc1cccc(/C=C/C(=O)c2cc3c(N)c(C(=O)Nc4cccc5ccccc45)sc3nc2C)c1`, the growth is reported as 24.2% (inactive).
In the case of `CC(C)(C)c1cc(Cl)c(O)c(CNCCO)c1`, the growth is reported as 113% (inactive).
